By Inhibition is commonly meant the drop in the measured response relative to a control, in per cent.

For part of these data: Results with a measured potency or affinity are listed apart.

This is an account of results in ChEMBL document CHEMBL4296182, “CO-ADD screening of NIH NCI Diversity Set V”.

The test system of assay [1] is Staphylococcus aureus. Nature of the assay: Antibacterial activity against Staphylococcus aureus MRSA ATCC 43300 (CO-ADD:GP_020); MIC in CAMBH media using NBS plates, by Resazurin F(560/590). The class given is functional. Particulars: Concentration 20 uM, ASSAY_TEST Inhibition of Bacterial Growth, detection method Resazurin, Fluorescence (ex560/em590), MEDIA CAMHB, plate type 384well, CORNING #3640, time 18 hr. A general note: The colour change of resazurin is a common sign of viable cells or microbes.

Assay [2] relates to Acinetobacter baumannii. The assay can be described thus: Antibacterial activity against Acinetobacter baumannii ATCC 19606 (CO-ADD:GN_034); MIC in CAMBH media using NBS plates, by Resazurin F(560/590). The class given is functional. As to conditions: Concentration 20 uM, ASSAY_TEST Inhibition of Bacterial Growth, detection method Resazurin, Fluorescence (ex560/em590), MEDIA CAMHB, plate type 384well, CORNING #3640, time 18 hr.

Assay [3] has as its system Escherichia coli. The assay can be described thus: Antibacterial activity against Escherichia coli ATCC 25922 (CO-ADD:GN_001); MIC in CAMBH media using NBS plates, by Resazurin F(560/590). Particulars: Concentration 20 uM, ASSAY_TEST Inhibition of Bacterial Growth, detection method Resazurin, Fluorescence (ex560/em590), MEDIA CAMHB, plate type 384well, CORNING #3640, time 18 hr. The class given is functional.

For assay [4], the system named is Klebsiella pneumoniae. Particulars: Concentration 20 uM; ASSAY_TEST Inhibition of Bacterial Growth; detection method Absorption (OD600); MEDIA CAMHB; plate type 384well; NBS; CORNING #3640; time 18 hr.
Assay [5] deals with Candida albicans. As to conditions: 20 µM.
Assay [6] concerns Cryptococcus neoformans. As to conditions: Concentration 20 uM; ASSAY_TEST Inhibition of Fungal Growth; detection method Resazurin; Absorption (OD600-OD570); plate type 384well; NBS; CORNING #3640.

In the case of `C(=C\c1ccccn1)/c1ccccn1`, the Inhibition was -7.74% in assay [1]; -5.17% in assay [2]; -19.26% in assay [3]; 9.47% in assay [4]; 4.3% in assay [5]; 26.47% in assay [6].
Consider `CN(C)S(=O)(=O)N1C(=O)c2ccccc2C1=O`, for which the Inhibition in assay [1] is 5.4%; in assay [2], 12.12%; in assay [3] it was -0.21%; in assay [4], 11.91%; in assay [5] it was 5.89%; in assay [6], -1.33%.
As to `CCOC(=O)/C=C/c1nc(O)c(C)c(C(=O)OCC)n1`, the Inhibition in assay [1] was -2.98%; in assay [2] it was -11.68%; in assay [3], 5.55%; in assay [4], 4.47%; in assay [5], 0.35%; in assay [6], -10.31%.
Take `c1cc2c3c(cccc3c1)NC1(CCC3(CC1)Nc1cccc4cccc(c14)N3)N2`: the Inhibition in assay [1] was 1.15%; in assay [2], 7%; in assay [3], 12.93%; in assay [4] it was 19.89%; in assay [5] it was 2.38%; in assay [6], -5.58%.
As to `CSc1nc(N)c(C(=O)NC2CCCCC2)s1`, the Inhibition in assay [1] was 30.14%; in assay [2], -5.51%; in assay [3], 5.05%; in assay [4] it was 13.28%; in assay [5], 8.55%; in assay [6] it was -3.08%.
Regarding `O=C1/C(=C/c2ccc([N+](=O)[O-])cc2)CCc2ccccc21`, the Inhibition in assay [1] was 6.03%; in assay [2], -4.9%; in assay [3] it was 11.7%; in assay [4], 8.24%; in assay [5], 3.4%; in assay [6], -8.15%.
For `Cc1cc(NC(=O)NC(=O)c2ccccc2NC(=O)C(C)N)ccc1Oc1ncc(Br)cn1.Cl` (stereo not given), the Inhibition in assay [1] is 19.83%; in assay [2], -8.48%; in assay [3] it was 11.58%; in assay [4] it was 15.35%; in assay [5], -1.4%; in assay [6] it was -7.47%.
On to `Nc1nc(SCc2ccccn2)c2ncn(C3OC(CO)C(O)C3O)c2n1` (stereo not given), for which the Inhibition was 6.83% in assay [1]; 2.95% in assay [2]; 4.84% in assay [3]; 10.89% in assay [4]; -1.39% in assay [5]; -4.63% in assay [6].
For the compound `CC1(C)CC(Nc2ccc(Nc3ccccc3)cc2)CC(C)(C)N1`, the Inhibition in assay [1] is 6.04%; in assay [2] it was 9.93%; in assay [3], -3.22%; in assay [4], 10.49%; in assay [5], 1.33%; in assay [6] it was -0.13%.
In the case of `COC(=O)C(=Cc1ccccc1[N+](=O)[O-])C(=O)OC`, the Inhibition is -1.4% in assay [1]; -8.17% in assay [2]; 9.13% in assay [3]; 10.58% in assay [4]; 9.98% in assay [5]; -18.32% in assay [6].
Take `O=C(c1cccnc1)c1cc(-c2ccccn2)c(=O)n2ccccc12`: the Inhibition in assay [1] is 15.83%; in assay [2], 5.57%; in assay [3] it was 12.26%; in assay [4], 7.21%; in assay [5], 0.65%; in assay [6] it was -7.13%.
For `c1ccc2[nH]c(CCCCCc3nc4ccccc4[nH]3)nc2c1`, the Inhibition is 5.94% in assay [1]; 0.02% in assay [2]; -19.74% in assay [3]; 9.39% in assay [4]; 4.8% in assay [5]; 17.08% in assay [6].
For the compound `CN(C)CCCn1c2c3ccccc3ccc2c2oc(=O)c3ccccc3c21.Cl`, the Inhibition in assay [1] is 14.28%; in assay [2], -7.18%; in assay [3], 12.65%; in assay [4], 11.13%; in assay [5], 0.85%; in assay [6], -2.35%.
For the compound `c1ccc2c(c1)nnn2-c1ccncc1`, the Inhibition was -3.68% in assay [1]; -2.01% in assay [2]; -7.33% in assay [3]; 4.04% in assay [4]; 1.59% in assay [5]; -7.26% in assay [6].
Turning to `Cc1nc(SCC(=O)O)n[nH]1` [TIAZOTIC ACID], the Inhibition in assay [1] was 14.48%; in assay [2], -8.95%; in assay [3] it was 7.99%; in assay [4], 14.92%; in assay [5] it was 2.04%; in assay [6] it was -0.18%.
Turning to `Cc1nc([C@H]2CC[C@H]3[C@@H]4CCC5=CC(=O)CC[C@]5(C)[C@H]4CC[C@]23C)cs1`, the Inhibition in assay [1] is 4.31%; in assay [2], 15.21%; in assay [3] it was 6.81%; in assay [4] it was 9.22%; in assay [5] it was 2.4%; in assay [6], -7.32%.
`C1=CC2(C=C1)OC21CCC2(C=CC3(C2)OC3C2CCCCC2)CC1` (stereo not given): the Inhibition in assay [1] was -4.93%; in assay [2] it was 2.41%; in assay [3], 4.97%; in assay [4] it was -0.69%; in assay [5] it was 1.23%; in assay [6] it was -15.19%.
Turning to `CC(=O)OC1CCC2(C)C(=CCC3C2CCC2(C)C3CC3OC4(CCC(C)CN4)C(C)C32)C1` (stereo not given), the Inhibition in assay [1] is -5.01%; in assay [2] it was -6.15%; in assay [3], 18.44%; in assay [4] it was 9.38%; in assay [5] it was 6.33%; in assay [6] it was 14.75%.
Consider `COc1ccc(C(=S)N2CCN(c3cccc(Cl)c3)CC2)cc1`, for which the Inhibition in assay [1] was 13.14%; in assay [2] it was 2%; in assay [3], 3.07%; in assay [4] it was 17.03%; in assay [5] it was 9.51%; in assay [6] it was -10.07%.
As for `NC(=O)c1ccc(Cl)c2ccccc12`, the Inhibition in assay [1] was 11.2%; in assay [2] it was -9.07%; in assay [3], 13.67%; in assay [4] it was 7.47%; in assay [5] it was 6.64%; in assay [6], -4.82%.
For the compound `NS(=O)(=O)c1ccc(/N=N/c2ccc(O)[nH]c2=O)cc1`, the Inhibition was -4.07% in assay [1]; -21.96% in assay [2]; 14.83% in assay [3]; 2.74% in assay [4]; 3.25% in assay [5]; -15.42% in assay [6].
Regarding `Cc1c([N+](=O)[O-])oc2c1C(=O)NCCC2`, the Inhibition was 15.45% in assay [1]; 5.11% in assay [2]; 5.84% in assay [3]; 9.17% in assay [4]; 2.94% in assay [5]; -11.37% in assay [6].
Consider `CC(=O)O.N=c1ccn2c(n1)OC1C(O)C(CO)OC12` (stereo not given), for which the Inhibition in assay [1] is 0.21%; in assay [2], -10.07%; in assay [3] it was 8.11%; in assay [4] it was 17.17%; in assay [5], -0.52%; in assay [6] it was -12.02%.
For the compound `C=CCN(CC=C)C(=O)Nc1cc(OC)ccc1OC`, the Inhibition is -0.3% in assay [1]; -10.17% in assay [2]; 5.84% in assay [3]; 8.16% in assay [4]; 3.21% in assay [5]; -3.48% in assay [6].
Take `O=C(NCc1ccco1)Nc1ccc([N+](=O)[O-])cc1`: the Inhibition in assay [1] is 14.72%; in assay [2], 3.43%; in assay [3], 4.45%; in assay [4], 18.95%; in assay [5] it was 5.76%; in assay [6], -12.12%.
